Assay results from PubChem BioAssay.

System: not listed separately
Assay: small-molecule binders of probe aInhba, primary screen, biochemical, small-molecule microarray, 635/667 nm fluorescence (AID 1148);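 note: score merges 667nm spot fluorescence with signal-to-noise for antibody binding to printed compounds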
Details: higher = more signal

Compound | composite z-score
CS(=O)(=O)CCOC(=O)C1=CC(c2ccc(CO)cc2)=CC(C2CC2)N(Cc2sc3ccccc3c2Cl)C=C1C(=O)OCCS(C)(=O)=O (stereo not drawn) | 0.0843
CCCCNC(=O)c1ccc(C#CC(C)(C)C)c(OC(C)=O)c1 | -0.21
O=C1C2C=CC(C(O)c3ccco3)N(Nc3ccccc3F)C2C(=O)N1c1ccccc1 (stereo not drawn) | 0.0275
COc1cc(NN2C(C(O)c3ccco3)C=CC3C(=O)N(C)C(=O)C32)cc(OC)c1OC (stereo not drawn) | 0.288
COC(=O)[C@@]1(Cc2ccc(F)cc2)[C@H]2c3cc(C(=O)N(C)C)n(CCc4ccc(OC)c(Br)c4)c3C[C@H]2CN1C(=O)c1ccccc1 | 0.925
CC(C)[Si](C#CCCCC#N)(O[C@H](c1ccccc1)c1cn(Cc2ccccc2)nn1)C(C)C | -0.157
COCCOC(=O)N1C(=O)[C@@]2(c3cc(C#CC4(O)CCCCCC4)ccc31)[C@H](C(=O)Nc1nc3ccccc3s1)[C@H]1C(=O)O[C@H](c3ccccc3)[C@H](c3ccccc3)N1[C@@H]2c1ccc(O)cc1 | 0.117

Target: Torsin-1A (Homo sapiens) (UniProt O14656)
Sequence (O14656 whole entry, looked up): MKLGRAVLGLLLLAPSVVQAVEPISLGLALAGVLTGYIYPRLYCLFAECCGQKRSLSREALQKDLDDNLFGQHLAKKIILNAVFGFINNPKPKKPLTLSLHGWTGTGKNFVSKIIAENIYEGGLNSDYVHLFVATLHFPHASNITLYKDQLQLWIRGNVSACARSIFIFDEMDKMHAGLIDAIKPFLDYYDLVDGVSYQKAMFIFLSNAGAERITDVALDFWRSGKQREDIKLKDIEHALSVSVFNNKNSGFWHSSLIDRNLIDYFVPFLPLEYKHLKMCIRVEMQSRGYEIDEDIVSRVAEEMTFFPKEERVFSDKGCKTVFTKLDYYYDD
Assay: torsin A binders from cell lysate, primary screen, small-molecule microarray, wild-type, 635/667 nm (AID 1149)
Details: COS7 hTOR1A-WT lysate, 635 nm fluorescence, higher = more signal

Compound | composite z-score
CCC#CCN(Cc1ccccc1Br)[C@H](/C=C/C1CC1)[C@@H](O)Cc1ccccc1 | -0.806
CCCCN1CC=CC23O[C@@H]4/C=C\CCCOC(=O)C4[C@H]2C(=O)N(CCO)[C@@H]3C1=O (stereo partly drawn) | -2.13
C=CCNC(=O)[C@@H]1[C@H]2C(=O)O[C@H](c3ccccc3)[C@H](c3ccccc3)N2[C@H](c2ccccc2OCCO)[C@@]12C(=O)N(C(=O)OCCOC)c1ccc(C#CC3(O)CCCCCC3)cc12 | 0.759
O=C(C1N=C(c2ccc(OCCCO)cc2)N(c2ccccc2)O1)N1CCCCC1 (stereo not drawn) | 0.407
CN(C)CCCCCCNC(=O)[C@@H]1C[C@@H]2C(=O)N3CCC[C@H]3C(=O)N2[C@@H]1c1cccc(OCCO)c1 | 1.99
COC(=O)[C@@]1(Cc2ccccc2)[C@H]2c3cc(C(=O)N(C)C)n(Cc4ccc(C)o4)c3C[C@H]2CN1C(=O)c1ccccc1 | 0.125
O[C@@H](Cc1ccccc1)[C@@H](/C=C/C1CC1)N(CC#Cc1ccccc1)Cc1ccccc1Br | -0.802
COCC(=C=CC[C@H](O)c1ccc(OCCO)cc1)CCO | 1.91
NCCCCCNC(=O)[C@H]1C[C@H]2C(=O)N3CCC[C@H]3C(=O)N2[C@H]1c1cccc(OCCO)c1 | 1.05
CCCC[C@@H]1C[C@H]1[C@@H](NC(=O)c1cccs1)c1ccccc1C(F)(F)F | 0.458
CCOC(=O)C[C@H]1[C@H](OC(=O)Cc2ccc3c(c2)OCO3)[C@@H](NC(=O)C2CCCCC2)c2cc(OCCCO)ccc2N1C(=O)c1ccccc1 | -0.0429
COc1cc(C(O)C2C=CC3C(=O)N(C)C(=O)C3N2Nc2ccccc2)cc(OC)c1OC (stereo not drawn) | 0.892
COc1ccc([Si](C)(C)[C@@H]2[C@@H](CC(=O)N3Cc4ccccc4C[C@H]3CO)O[C@]3(C(=O)N(Cc4ccc(N5C(=O)c6cccc7cccc5c67)cc4)c4ccccc43)[C@H]2C)cc1 | 0.645
C=CCC(OC(C)=O)[C@@H]1[C@@H](N(Cc2ccc(-c3cccc(C(F)(F)F)c3)o2)C(=O)c2ccc(-c3ccccc3)cc2)c2cc(OCCCO)ccc2N1C(=O)Cc1ccc2ccccc2c1 (stereo partly drawn) | -1.21
C=CCNC(=O)[C@H]1[C@@H]2C(=O)O[C@@H](c3ccccc3)[C@@H](c3ccccc3)N2[C@@H](c2ccccc2OCCO)[C@]12C(=O)N(C(=O)OCCOC)c1ccc(C#CC3(O)CCCCCC3)cc12 | 0.216
COc1ccc([Si](C)(C)[C@@H]2[C@@H](CCO)O[C@]3(C(=O)N(Cc4cccc(NC(=O)[C@H](C)O)c4)c4ccccc43)[C@H]2C)cc1 | 0.23
CCCCC[C@H]1OC[C@@]23C=C(Br)[C@@H](CC12)[C@@]1(CO1)C3=O (stereo partly drawn) | -0.695
C=CCN1Cc2ccccc2[C@@H]2OC(c3ccc(OCCCO)cc3)=N[C@]2(CC=C)C1=O | 0.918

Compound | composite z-score
Cc1ccc(NN2C(C(O)c3c(F)cccc3Cl)C=CC3C(=O)N(C4CCCCC4)C(=O)C32)cc1 (stereo not drawn) | 0.0334
CCCCC(CC)C(O)C1C=CC2C(=O)N(c3ccccc3)C(=O)C2N1Nc1ccc(C#N)cc1 (stereo not drawn) | -0.064
NC(=O)[C@H]1[C@@H]2C(=O)O[C@@H](c3ccccc3)[C@@H](c3ccccc3)N2[C@@H](c2ccc(OCCO)cc2)[C@]12C(=O)Nc1ccc(C#CCCO)cc12 | 0.579
CCC1=C2CN(Cc3ccccc3)[C@@H](C(=O)Cc3ccccc3)C2C=CCC1 (stereo partly drawn) | -0.645
[N-]=[N+]=Nc1ccccc1C[C@]1(C(=O)NCC(O)CO)COC(c2ccc(OCCCO)cc2)=N1 (stereo partly drawn) | 1.3
CCCC=C(CCC)[C@@H](NP(=O)(c1ccccc1)c1ccccc1)c1ccc(-c2ccccc2)cc1 | 0.804
CCOC(=O)C[C@H]1[C@H](OC(=O)c2ccc(C(=O)c3ccccc3)cc2)[C@@H](NC(=O)c2ccc(-c3ccccc3)cc2)c2cc(OCCCO)ccc2N1C(=O)Cc1ccc(OC)cc1 | -0.0633
CO[C@H]1O[C@H](CO)[C@@H](OC(=O)CCc2ccccc2)[C@@H]2OC(=O)[C@@H](Cc3ccccc3)C/C=C/C[C@H](Cc3ccccc3)C(=O)O[C@@H]12 | -0.293
CCOC(=O)C1=C[C@@H](c2ccccc2)N(S(=O)(=O)c2ccc(C)cc2)[C@H]1c1ccc(OC)cc1 | 0.162
[N-]=[N+]=Nc1ccccc1C[C@]1(C(=O)NCCN2CCOCC2)COC(c2ccc(OCCCO)cc2)=N1 | 0.707
COc1ccc([Si](C)(C)[C@H]2[C@H](CC(=O)N3Cc4ccccc4C[C@H]3CO)O[C@@]3(C(=O)N(Cc4ccc(N5CCOC5=O)cc4)c4ccccc43)[C@@H]2C)cc1 | 0.787
CS(=O)(=O)CCOC(=O)C1=CC(c2ccc(CO)cc2)=CC(C2CC2)N(Cc2sc3ccccc3c2Cl)C=C1C(=O)OCCS(C)(=O)=O (stereo not drawn) | 1.24
CCCCNC(=O)c1ccc(C#CC(C)(C)C)c(OC(C)=O)c1 | 0.121
O=C1C2C=CC(C(O)c3ccco3)N(Nc3ccccc3F)C2C(=O)N1c1ccccc1 (stereo not drawn) | -0.615
COc1cc(NN2C(C(O)c3ccco3)C=CC3C(=O)N(C)C(=O)C32)cc(OC)c1OC (stereo not drawn) | 1.27
COC(=O)[C@@]1(Cc2ccc(F)cc2)[C@H]2c3cc(C(=O)N(C)C)n(CCc4ccc(OC)c(Br)c4)c3C[C@H]2CN1C(=O)c1ccccc1 | 0.005
CC(C)[Si](C#CCCCC#N)(O[C@H](c1ccccc1)c1cn(Cc2ccccc2)nn1)C(C)C | 0.148
COCCOC(=O)N1C(=O)[C@@]2(c3cc(C#CC4(O)CCCCCC4)ccc31)[C@H](C(=O)Nc1nc3ccccc3s1)[C@H]1C(=O)O[C@H](c3ccccc3)[C@H](c3ccccc3)N1[C@@H]2c1ccc(O)cc1 | 0.878
